Our source for the outcome and AC50 values is PubChem BioAssay (EPA / NIEHS).

Results filed as inconclusive are left out. Calls of active or inactive are those of the source. How the source made its calls, unless noted: active means hit-call score of the fitted dose curve at least 0.9, where 1 is the maximum; inactive means score below 0.9.

Read-out in experiment [1]: solute carrier (SLCO1B1), SLCO1B1 (gene 10599)
The experiment in a line: LTEA_HepaRG_SLCO1B1: Life Technologies and Expression Analysis (LTEA) Assay for solute carrier (SLCO1B1) using HepaRG (AID 2283530). Conditions: mRNA level, 48 h; actives raise or lower the signal. The method, boiled down:
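Differentiated human HepaRG cells, plated 48 h, switched to serum-free induction medium and exposed in duplicate for 48 h to 8 half-log concentrations (top 100 uM) in 0.5% DMSO. SLCO1B1 mRNA by TaqMan qRT-PCR, normalized to ACTB/GAPDH/POLR2A.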

Read-out in experiment [2]: sulfotransferase 2A1 (SULT2A1), SULT2A1 (gene 6822)
The experiment in a line: LTEA_HepaRG_SULT2A1: Life Technologies and Expression Analysis (LTEA) Assay for sulfotransferase 2A1 (SULT2A1) using HepaRG (AID 2283531). As to conditions: mRNA level, 48 h; actives raise or lower the signal. Put shortly:
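Differentiated human HepaRG cells in serum-free induction medium were exposed for 48 h to eight half-log concentrations (top 100 uM, 0.5% DMSO). SULT2A1 mRNA was measured by qRT-PCR, normalized to ACTB, GAPDH and POLR2A, and fitted bidirectionally against DMSO.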

Read-out in experiment [3]: Transforming Growth Factor (TGFA), TGFA (gene 7039)
The experiment in a line: LTEA_HepaRG_TGFA: Life Technologies and Expression Analysis (LTEA) Assay for Transforming Growth Factor (TGFA) using HepaRG (AID 2283532). As to conditions: mRNA level, 48 h; actives raise or lower the signal. The method, boiled down:
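qRT-PCR read-out of TGFA transcript, normalized to three housekeeping genes, fitted bidirectionally against 0.5% DMSO baseline. Human HepaRG cultures received chemicals for 48 h at eight half-log concentrations, top 100 uM.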

Read-out in experiment [4]: Transforming Growth Factor (TGFB1), TGFB1 (gene 7040)
The experiment in a line: LTEA_HepaRG_TGFB1: Life Technologies and Expression Analysis (LTEA) Assay for Transforming Growth Factor (TGFB1) Transporter using HepaRG (AID 2283533). Conditions: mRNA level, 48 h; actives raise or lower the signal. Put shortly: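 Differentiated human HepaRG cells in serum-free induction medium were exposed in duplicate for 48 h to eight concentrations (top 100 uM, half-log steps, 0.5% DMSO). TGFB1 mRNA was quantified by qRT-PCR, normalized to ACTB, GAPDH, POLR2A, and fitted bidirectionally against DMSO.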

Read-out in another experiment: TIMP1, TIMP1 (gene 7076)
Nature of the experiment: LTEA_HepaRG_TIMP1: Life Technologies and Expression Analysis (LTEA) Assay for TIMP1 using HepaRG (AID 2283534).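 Further: TaqMan qRT-PCR signal normalized to ACTB GAPDH and POLR2A housekeeping genes.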 Conditions: mRNA level, 48 h; actives raise or lower the signal. Put shortly:
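Differentiated human HepaRG cells in serum-free induction medium were exposed 48 h to chemicals (8 half-log concentrations, top 100 uM, 0.5% DMSO). TIMP1 mRNA was quantified by TaqMan qRT-PCR, normalized to ACTB/GAPDH/POLR2A; bidirectional fit versus DMSO.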

Read-out in experiment [5]: Tumor necrosis factor receptor 1 (TNFRSF1A), TNFRSF1A (gene 7132)
Nature of the experiment: LTEA_HepaRG_TNFRSF1A: Life Technologies and Expression Analysis (LTEA) Assay for Tumor necrosis factor receptor 1 (TNFRSF1A) using HepaRG (AID 2283535). Conditions: mRNA level, 48 h; actives raise or lower the signal. The method, boiled down:
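Differentiated human HepaRG cells were exposed in duplicate for 48 h in serum-free induction medium to eight concentrations (top 100 uM, half-log steps, 0.5% DMSO). TNFRSF1A mRNA was quantified by qRT-PCR, normalized to ACTB, GAPDH and POLR2A, then fitted bidirectionally against DMSO.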

Read-out in experiment [6]: UDP glucuronosyltransferase (UGT1A1), UGT1A1 (gene 54658)
Nature of the experiment: LTEA_HepaRG_UGT1A1: Life Technologies and Expression Analysis (LTEA) Assay for UDP glucuronosyltransferase (UGT1A1) using HepaRG (AID 2283538). Conditions: mRNA level, 48 h; actives raise or lower the signal. Put shortly:
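mRNA induction or loss of UGT1A1, by TaqMan qRT-PCR, in duplicate HepaRG wells after 48 h exposure to half-log dilutions topping at 100 uM; DMSO (0.5%) served as baseline.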

Read-out in experiment [7]: UDP glucuronosyltransferase (UGT1A6), UGT1A6 (gene 54578)
The experiment in a line: LTEA_HepaRG_UGT1A6: Life Technologies and Expression Analysis (LTEA) Assay for UDP glucuronosyltransferase (UGT1A6) using HepaRG (AID 2283539). Conditions: mRNA level, 48 h; actives raise or lower the signal. The method, boiled down: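 Human HepaRG cells were dosed for 48 h in serum-free induction medium with 0.5% DMSO vehicle, eight-point half-log series from 100 uM, in duplicate. UGT1A6 mRNA was measured by qRT-PCR, normalized to ACTB, GAPDH, POLR2A, and fitted bidirectionally against DMSO.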

Experiment [8] can be described thus: LTEA_HepaRG_LDH_cytotoxicity: Cytotoxicity Assessment in the Life Technologies and Expression Analysis (LTEA) Assay (AID 2283563; active means hit-call score of the fitted dose curve at least 0.9, where 1 is the maximum). The method, boiled down:
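Differentiated human HepaRG cells, plated 48 h beforehand, were switched to serum-free induction medium and exposed for 48 h to eight half-log concentrations (top 100 uM) in 0.5% DMSO. LDH was measured in spent medium; activity was fitted relative to DMSO vehicle.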

Experiment [9] in a line: ATG_XTT_Cytotoxicity: Cytotoxicity Assessment in the Attagene TRANS-FACTORIAL HepG2 Assay (AID 2283584; active means hit-call score of the fitted dose curve at least 0.9, where 1 is the maximum). The method, boiled down:
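HepG2 human liver cells, transiently transfected with multiple GAL4-UAS reporter units, were dosed and read at 24 h by XTT as cell number. Loss of signal was fitted relative to DMSO negative control baseline.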

Read-out in experiment [10]: X-box binding protein 1 (XBP1), XBP1 (gene 7494)
The experiment in a line: LTEA_HepaRG_XBP1: Life Technologies and Expression Analysis (LTEA) Assay for X-box binding protein 1 (XBP1) using HepaRG (AID 2283540). Conditions: mRNA level, 48 h; actives raise or lower the signal. Put shortly: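 Differentiated human HepaRG cells in serum-free induction medium were exposed in duplicate for 48 h to eight half-log concentrations up to 100 uM in 0.5% DMSO. XBP1 mRNA was quantified by qRT-PCR, normalised to ACTB, GAPDH and POLR2A, with bidirectional fitting against DMSO.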

Read-out in experiment [11]: Cellular tumor antigen p53 (Homo sapiens) (UniProt P04637)
Nature of the experiment: LTEA_HepaRG_TP53: Life Technologies and Expression Analysis (LTEA) Assay for Tumor Protein P53 (TP53) using HepaRG (AID 2283537). As to conditions: mRNA level, 48 h; actives raise or lower the signal. Put shortly: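 Gain or loss of TP53 mRNA signal is scored relative to 0.5% DMSO after 48 h chemical treatment of HepaRG liver cells, tested in duplicate at eight half-log concentrations up to 100 uM.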

Experiment [12] can be described thus: TOX21_p53_BLA_p2_viability: Viability Assessment in the Tox21 HCT-116 p53 Agonism Beta-lactamase Assay, Phase 2 (AID 2283591; active means hit-call score of the fitted dose curve at least 0.9, where 1 is the maximum;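 further: compound exposure lasted 16 h at 37 °C; actives lower the ATP signal meaning cytotoxicity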). Put shortly:
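HCT116 p53-bla cells, 4000/well, dosed after 5 h plating (217-fold dilution of DMSO stocks) and incubated 16 h at 37C. Viability taken as cellular ATP by CellTiter-Glo luminescence after 30 min RT; signal loss marks cytotoxicity.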

The target of experiment [13] is Cellular tumor antigen p53 (Homo sapiens) (UniProt P04637). The experiment in a line: TOX21_p53_BLA_p3_ratio: Tox21 HCT-116 p53 Agonism Beta-lactamase Assay, Ratio, Phase 3 (AID 2283596; active means hit-call score of the fitted dose curve at least 0.9, where 1 is the maximum). Put shortly: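 Cells were seeded at 4000/well, rested 5 h at 37C, then dosed with DMSO compound solutions (217-fold dilution) for 16 h. CCF4-AM substrate was loaded for 2 h at room temperature, and the 460/530 nm emission ratio was fitted for gain of signal versus DMSO.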

Experiment [14] shares this target. Nature of the experiment: TOX21_p53_BLA_p5_ratio: Tox21 HCT-116 p53 Agonism Beta-lactamase Assay, Ratio, Phase 5 (AID 2283599; active means hit-call score of the fitted dose curve at least 0.9, where 1 is the maximum). The method, boiled down:
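HCT-116 p53-bla cells (4000/well) plated 5 h, dosed with compound (217-fold DMSO dilution) for 16 h at 37 C; CCF4-AM substrate 2 h at room temperature. Activity is the 460/530 nm emission ratio (405 nm excitation), fitted in gain-of-signal direction versus DMSO.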

A short description of experiment [15]: TOX21_p53_BLA_p5_viability: Viability Assessment in the Tox21 HCT-116 p53 Agonism Beta-lactamase Assay, Phase 5 (AID 2283600; active means hit-call score of the fitted dose curve at least 0.9, where 1 is the maximum). The method, boiled down: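 Luciferase-coupled ATP quantitation of cells treated for 16 h (37C, 5% CO2) with test chemicals delivered in DMSO via a 217-fold dilution; 4000 cells/well; reagent incubated 30 min at room temperature before luminescence reading.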

Experiment [16] is described as follows: TOX21_p53_BLA_p3_viability: Viability Assessment in the Tox21 HCT-116 p53 Agonism Beta-lactamase Assay, Phase 3 (AID 2283593; active means hit-call score of the fitted dose curve at least 0.9, where 1 is the maximum;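 further: cells exposed to compound for 16 h before reading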). Put shortly: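 HCT116 cells, 4000/well, dosed 5 h after plating by pin transfer (217-fold dilution from DMSO stock) and incubated 16 h at 37C, 5% CO2. Viability read as ATP luminescence with CellTiter-Glo after 30 min at room temperature.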

Chain of Cellular tumor antigen p53 (Homo sapiens) (P04637 whole entry, looked up): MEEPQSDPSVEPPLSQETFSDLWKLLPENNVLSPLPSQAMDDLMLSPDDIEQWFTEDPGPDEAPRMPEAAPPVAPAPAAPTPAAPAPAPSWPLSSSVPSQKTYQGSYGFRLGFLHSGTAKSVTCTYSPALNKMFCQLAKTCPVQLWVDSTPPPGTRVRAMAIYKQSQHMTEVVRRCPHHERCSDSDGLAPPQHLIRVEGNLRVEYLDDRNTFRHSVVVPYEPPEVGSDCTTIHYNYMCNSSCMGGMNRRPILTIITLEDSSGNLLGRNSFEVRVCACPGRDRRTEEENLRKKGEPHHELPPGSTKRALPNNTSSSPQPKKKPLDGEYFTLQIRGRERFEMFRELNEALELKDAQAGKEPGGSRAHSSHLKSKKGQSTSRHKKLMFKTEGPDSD

Take `Cn1cnc2c1c(=O)[nH]c(=O)n2C`: the outcome is “inactive” in experiment [1]; “inactive” in [2]; “inactive” in experiment [3]; “inactive” in [4]; “inactive” with TIMP1, TIMP1 (gene 7076); “inactive” in experiment [5]. Besides, the call in experiment [6], in experiment [7], in experiment [8] and in experiment [9] was inactive.

Regarding `CCCCCCCCCCCCCCCCO`, the outcome in [1] is “inactive”; in experiment [3] it was “inactive”; in [4], “inactive”; with TIMP1, TIMP1 (gene 7076), “inactive”; in experiment [5], “inactive”; in experiment [6], “inactive”. The outcome in experiment [7], in experiment [8] and in [9] was inactive. In [2], the AC50 is 50000 nM (active).

For `CC(N)=O`, the outcome in experiment [1] is “inactive”; in experiment [2], “inactive”; in experiment [3], “inactive”; in experiment [4], “inactive”; in the experiment with TIMP1, TIMP1 (gene 7076), “inactive”; in [6] it was “inactive”. Besides, the result in experiment [7], in experiment [10], in experiment [8] and in [9] was inactive. Further, the AC50 in experiment [5] is 243 nM (active).

In the case of `CC1(C)C(=O)NC(=O)N1CO`, the outcome in [1] was “inactive”; in experiment [2] it was “inactive”; in experiment [3], “inactive”; in experiment [4], “inactive”; with TIMP1, TIMP1 (gene 7076), “inactive”; in experiment [5] it was “inactive”. Further, the compound was classed as inactive in experiment [11], in experiment [6], in experiment [7], in experiment [8], in experiment [9] and in experiment [12]. The outcome in [13], in [14] and in experiment [15] was inactive.

As for `O=NO`, the outcome in experiment [1] is “inactive”; in experiment [2] it was “inactive”; in experiment [3] it was “inactive”; in [4], “inactive”; in the experiment with TIMP1, TIMP1 (gene 7076), “inactive”; in experiment [5], “inactive”. In addition, the compound was classed as inactive in [6], in [7], in [10] and in [8].

As for `CS(=O)(=O)c1ccc([C@@H](C[C@H]2CCC(=O)C2)C(=O)Nc2cnccn2)cc1Cl`, the AC50 was 1010 nM (active) in [1]; 938 nM (active) in experiment [3]; 1220 nM (active) in [4]; 14800 nM (active) in [5]; 1090 nM (active) in [11]. Besides, the outcome in experiment [2] is “inactive”; in the experiment with TIMP1, TIMP1 (gene 7076), “inactive”; in [6] it was “inactive”; in experiment [7], “inactive”; in experiment [8], “inactive”; in experiment [9], “inactive”. For the same compound, the compound was called inactive in [12], in [16], in experiment [13] and in [15].

As a reminder, the AC50 is the concentration giving half of the maximal activity seen.
